Compound activity from PubChem BioAssay.
DAX1 inh-1 – blocks DAX1 repression of SF-1 activated StAR promoter; HEK293T StAR-luciferase reporter, SF-1/DAX-1 repression relief; inhibition, % at 6.8 µM; 370,000 tested, 1.1% active;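 active = inhibition above the mean over all tested compounds plus 3 SD, cut at about 3.6% in these data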;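 note: higher inhibition means more luminescence from relief of DAX-1 repression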
hgDAF-12 ag – activates the H. glycines DAF-12 receptor ligand-binding domain; 370,000 tested, 1.8% active; activation, % at 6.8 µM; HEK293 GAL4-hgDAF12 UAS-luciferase reporter, agonist luminescence; normalized to butyrate control; AID 687014;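 active = activation above a cutoff set at the mean of all screened compounds plus 3 SD, cut at about 10% in these data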
hcDAF-12 act – H. contortus DAF-12 activation, primary screen; HEK293 hcDAF-12 lit1-tk-luc reporter, luminescence; 0% DMSO, 100% Δ7-dafachronic acid; 370,000 tested, 1.4% active; AID 652067; activation, % at 6.8 µM;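 active = activation above the mean of all tested compounds plus 3 SD, cut at about 5.5% in these data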
DAX1 inh-2 – NR0B1 (DAX1) inhibition | P51843 | HEK293 Gal4-DAX1 luciferase reporter, luminescence | inhibition, % at 6.75 µM | 340,000 tested, 0.99% active;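 active = inhibition above the mean over all tested compounds plus 3 SD, cut at about 4.2% in these data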;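 note: inhibition shows as a rise in luminescence from relieved DAX1 repression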
Target sequence (P51843 207-470 limits assumed): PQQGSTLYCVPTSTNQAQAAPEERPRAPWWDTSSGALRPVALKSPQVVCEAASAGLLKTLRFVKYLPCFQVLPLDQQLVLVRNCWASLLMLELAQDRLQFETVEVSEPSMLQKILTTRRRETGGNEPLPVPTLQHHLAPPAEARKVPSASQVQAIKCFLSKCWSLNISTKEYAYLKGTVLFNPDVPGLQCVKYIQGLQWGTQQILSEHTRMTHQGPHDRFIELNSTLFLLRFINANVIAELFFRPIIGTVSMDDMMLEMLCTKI
ssDAF-12 act – activators of S. stercoralis DAF-12 nuclear receptor; 370,000 tested, 1% active; HEK293 ssDAF-12/GRIP1 lit1-tk-luc reporter, luminescence; % of 3 µM dafachronic acid response; activation, % at 6.8 µM;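 active = activation above the mean over all tested compounds plus 3 SD, cut at about 0.9% in these data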
SMARCA2 act – SMARCA2 function activation, primary screen; MG213 cells, MMTV-luciferase reporter, dexamethasone, overnight; activation, % at 9.1 µM; 370,000 tested, 1% active; AID 652017; in the data active = activation above about 7.8%
Numbers stand for hits. Sampled rows, rich in hits. Any-hit rate of the full collection: about 4.8%.

C[C@@H]1CCCCO[C@@H](CN(C)C(=O)c2ccncc2)[C@@H](C)CN([C@H](C)CO)C(=O)c2cc(NC(=O)Cc3ccccc3)ccc2O1 was read as DAX1 inh-1 inactive, hgDAF-12 ag 11, hcDAF-12 act inactive, DAX1 inh-2 inactive, ssDAF-12 act inactive and SMARCA2 act inactive.
Screening O=C(Nc1cccc(S(=O)(=O)N2CCOCC2)c1)c1ccc(N2CCCC2=O)cc1 returned DAX1 inh-1 inactive, hgDAF-12 ag inactive, hcDAF-12 act inactive, DAX1 inh-2 inactive, ssDAF-12 act inactive and SMARCA2 act inactive.
For CCc1nnc(NC(=O)c2ccc(OC)cc2)s1 the results were DAX1 inh-1 inactive, hgDAF-12 ag 11, hcDAF-12 act inactive, DAX1 inh-2 inactive, ssDAF-12 act inactive and SMARCA2 act inactive.
For COc1cccc(N2CCN(C(=O)CCCCCn3c(=S)[nH]c4cc5c(cc4c3=O)OCO5)CC2)c1 the results were DAX1 inh-1 inactive, hgDAF-12 ag inactive, hcDAF-12 act inactive, DAX1 inh-2 inactive, ssDAF-12 act inactive and SMARCA2 act inactive.
For CC(C)c1cc(C(=O)Nc2cc(Cl)ccc2O)no1 the results were DAX1 inh-1 inactive, hgDAF-12 ag inactive, hcDAF-12 act inactive, DAX1 inh-2 inactive, ssDAF-12 act inactive and SMARCA2 act inactive.
For CC(OC(=O)c1ccccn1)C(=O)Nc1ccc2c(c1)OCCO2 (centres undefined) the results were DAX1 inh-1 inactive, hgDAF-12 ag 11, hcDAF-12 act inactive, DAX1 inh-2 inactive, ssDAF-12 act inactive and SMARCA2 act inactive.
`CCOc1cc(C(=O)N/N=C/c2ccsc2)cc(OCC)c1OCC` gave DAX1 inh-1 inactive, hgDAF-12 ag inactive, hcDAF-12 act inactive, DAX1 inh-2 inactive, ssDAF-12 act inactive and SMARCA2 act inactive.
Screening Cc1cc(C)c2nc3sc(C(=O)N4CCOCC4)c(N)c3cc2c1 returned DAX1 inh-1 4.1, hgDAF-12 ag inactive, hcDAF-12 act 5.7, DAX1 inh-2 inactive, ssDAF-12 act inactive and SMARCA2 act inactive.
`O=C(/C=C/c1ccc2c(c1)OCO2)Nc1nc2ccc(F)cc2s1` gave DAX1 inh-1 inactive, hgDAF-12 ag inactive, hcDAF-12 act inactive, DAX1 inh-2 4.8, ssDAF-12 act inactive and SMARCA2 act inactive.
O=C(OCCCCOC(=O)c1ccccc1)c1ccccc1 was read as DAX1 inh-1 inactive, hgDAF-12 ag inactive, hcDAF-12 act inactive, DAX1 inh-2 inactive, ssDAF-12 act inactive and SMARCA2 act inactive.
Screening Cc1ccc(S(=O)(=O)N2CCOCC2)cc1C(=O)OCC(=O)NC1CCCCC1 returned DAX1 inh-1 inactive, hgDAF-12 ag inactive, hcDAF-12 act inactive, DAX1 inh-2 inactive, ssDAF-12 act inactive and SMARCA2 act inactive.
For Cc1ccc(N=Cc2cc(Br)cc(Cl)c2O)cc1 the results were DAX1 inh-1 inactive, hgDAF-12 ag inactive, hcDAF-12 act inactive, DAX1 inh-2 inactive, ssDAF-12 act inactive and SMARCA2 act inactive.
For COc1ccc(-c2cc3ncc(C(C)=O)c(C)n3n2)cc1 the results were DAX1 inh-1 inactive, hgDAF-12 ag inactive, hcDAF-12 act inactive, DAX1 inh-2 4.4, ssDAF-12 act inactive and SMARCA2 act inactive.
`COc1ccc(-c2ccc(/C=N/N3C(=O)C4C5C=CC(C6CC56)C4C3=O)o2)c([N+](=O)[O-])c1` (centres undefined) gave DAX1 inh-1 inactive, hgDAF-12 ag inactive, hcDAF-12 act inactive, DAX1 inh-2 4.4, ssDAF-12 act inactive and SMARCA2 act inactive.
`CC(=O)c1ccc(NC(=S)NC(=O)c2c(Cl)c(C)nn2C)cc1` gave DAX1 inh-1 inactive, hgDAF-12 ag inactive, hcDAF-12 act inactive, DAX1 inh-2 4.7, ssDAF-12 act inactive and SMARCA2 act inactive.
Fc1ccc(-c2nc3ccc(Br)cn3c2Cc2cccc(F)c2)cc1 was read as DAX1 inh-1 inactive, hgDAF-12 ag inactive, hcDAF-12 act inactive, ssDAF-12 act inactive and SMARCA2 act inactive.
CCOC(Cn1c(CCCO)nc2ccccc21)OCC was read as DAX1 inh-1 inactive, hgDAF-12 ag inactive, hcDAF-12 act inactive, DAX1 inh-2 inactive, ssDAF-12 act inactive and SMARCA2 act inactive.
Screening COC(=O)[C@]12C[C@H](CC(=O)NCC3CCCCC3)C(=O)N(Cc3ccc4c(c3)OCO4)C1=C[C@H](C(C)(C)C)O[C@@H]2C returned DAX1 inh-1 inactive, hgDAF-12 ag inactive, hcDAF-12 act inactive, ssDAF-12 act inactive and SMARCA2 act inactive.
C=CCNCCCOc1ccc(C(C)(C)c2ccccc2)cc1 was read as DAX1 inh-1 inactive, hgDAF-12 ag inactive, hcDAF-12 act inactive, DAX1 inh-2 inactive, ssDAF-12 act inactive and SMARCA2 act inactive.
Screening CCN1CCCC1CNC(=O)c1cc2c(-c3ccc(Cl)cc3)nn(C)c2s1 (centres undefined) returned DAX1 inh-2 4.6.
For O=C(O)C1CC=CCC1C(=O)NCc1cn2ccccc2n1 (centres undefined) the results were DAX1 inh-1 inactive, hgDAF-12 ag inactive, hcDAF-12 act inactive, DAX1 inh-2 inactive, ssDAF-12 act 1.1 and SMARCA2 act inactive.
For CNC(=S)N/N=C/c1ccc(N(C)C)cc1 the results were DAX1 inh-1 inactive, hgDAF-12 ag 11.4, hcDAF-12 act inactive, DAX1 inh-2 inactive, ssDAF-12 act inactive and SMARCA2 act inactive.
For CCCc1cc(=O)oc2cc(OCC(=O)NCCCn3ccnc3)ccc12 the results were DAX1 inh-1 inactive, hgDAF-12 ag inactive, hcDAF-12 act inactive, DAX1 inh-2 inactive, ssDAF-12 act inactive and SMARCA2 act inactive.
`COC(=O)N/N=C(\C)c1cccs1` gave DAX1 inh-1 inactive, hgDAF-12 ag inactive, hcDAF-12 act inactive, DAX1 inh-2 inactive, ssDAF-12 act inactive and SMARCA2 act inactive.
Screening CCN=C1NN=C(c2cc(C)n(CCc3ccccc3)c2C)CS1 returned DAX1 inh-1 inactive, hgDAF-12 ag inactive, hcDAF-12 act inactive, DAX1 inh-2 inactive, ssDAF-12 act inactive and SMARCA2 act inactive.
FC(F)Oc1ccc(NC(=S)N2CCc3ccccc32)cc1 was read as DAX1 inh-1 inactive, hgDAF-12 ag inactive, hcDAF-12 act inactive, DAX1 inh-2 inactive, ssDAF-12 act 1.4 and SMARCA2 act inactive.
Cc1c(/C=C(\CC(=O)O)c2nc3ccccc3s2)cc(C#N)n1C was read as DAX1 inh-1 inactive, hgDAF-12 ag inactive, hcDAF-12 act 5.6, DAX1 inh-2 inactive, ssDAF-12 act inactive and SMARCA2 act inactive.
Screening O=C(N/N=C/c1ccncc1)c1sc2ccccc2c1Cl returned DAX1 inh-1 3.9, hgDAF-12 ag inactive, hcDAF-12 act inactive, DAX1 inh-2 inactive, ssDAF-12 act inactive and SMARCA2 act inactive.
`COC(=O)C1=C(C)N(Cc2cccc(C(F)(F)F)c2)C(=NCc2ccc(C(F)(F)F)cc2)NC1c1ccccc1` (centres undefined) gave DAX1 inh-1 inactive, hgDAF-12 ag inactive, hcDAF-12 act inactive, ssDAF-12 act inactive and SMARCA2 act inactive.
